Measurements reported in PubChem BioAssay (NCATS).
Several values for one entry are separate records, joined by “and”; a condition that tells them apart may be missing. Equal values may be shown once. Inconclusive results are not listed. Activity calls are given as the source filed them. Unless noted, calls come from the whole dose curve; as a rule, active = well fitted curve in the direction sought with a large enough effect; inconclusive = small, poorly fitted or top-dose-only effect, or another doubt; inactive = no such curve, though single readings can be large; an effect the other way counts as inactive or inconclusive.

Columns and labels:
[1] = Cell Viability - HepG2 (AID 433; calls by dose curve;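 note: potency is the fitted concentration of half-maximal effect; cells exposed to compound for 40 hours; potency for ATP loss meaning cytotoxicity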); details: qHTS
Procedure, shortened: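 In this qHTS format, a 40 h, 37 °C compound incubation of HepG2 cells in complete medium precedes a 20 min CellTiter-Glo step at room temperature. Tamoxifen and doxorubicin serve as positive controls; Hill-equation fits yield AC50.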

[2] = Cell Viability - MRC5 (AID 434; calls by dose curve;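 note: potency is the fitted concentration of half-maximal effect; cells exposed to compound for 40 hours at 37 °C; potency reflects cytotoxicity seen as loss of intracellular ATP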); details: MRC5 lung fibroblast viability, qHTS
Procedure, shortened: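 ATP luminescence read-out (CellTiter-Glo, 20 min RT) after 40 hr, 37 °C compound exposure of 1500 MRC5 cells/well. Data normalized to DMSO (basal) and 100 uM tamoxifen (100% inhibition); AC50 from standard Hill equation.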

[3] = target: Mitogen-activated protein kinase 10 (Mus musculus) (UniProt Q61831); assay: JNK3 AlphaScreen Assay (AID 530; active = well fitted curve in either direction with a large enough effect, not every such curve was filed as active;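 note: kinase came from lysate of stimulated human HepG2 cells; signal reports phosphorylation of biotinylated GST-cJun 1-79 at Ser73 with 10 µM ATP; % is set by controls: 0 for no effect and ±100 for the full control effect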); details: JNK3 lysate, c-Jun phosphorylation; series mostly up to 57.1 µM
Procedure, shortened: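 HepG2 lysate (IL-1b/TNFa pre-activated) + biotin-GST-cJun 1-79 + anti-pSer73 cJun; cpd titration, 15 min RT; ATP 10 uM start; Tris pH 7.6, MgCl2, DTT, vanadate; beads in EDTA buffer; AlphaScreen.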

[4] = Cell Viability - Mesenchymal (AID 546); details: mesenchymal cells viability, qHTS; series mostly up to 91.7 µM;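 note: cells exposed to compound for 40 hours before reading; 0% = DMSO only and -100% = 100 µM tamoxifen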
Procedure, shortened: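 Human renal mesenchymal cells (glomerulus-derived), 1000 cells/well, 5 hr 37 °C pre-incubation; compound 40 hr, 37 °C; CellTiter-Glo, 20 min RT; luminescence; AC50 via Hill equation.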

[5] = Cellular Toxicity (caspase-3) HUV-EC-C (AID 656); details: HUV-EC-C cells, caspase-3 activation (apoptosis), vehicle = 0, 100 µM tamoxifen = 100%; series mostly up to 92.2 µM;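 note: 0% = DMSO basal and 100% = 100 µM tamoxifen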
Procedure, shortened: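 Concentration-dependent caspase 3/7 induction was assessed in HUV-EC-C cells exposed for 16 hours. Data scaled between DMSO and tamoxifen (100 uM) controls.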

[6] = Cellular Toxicity (caspase-3) SK-N-SH (AID 661); details: SK-N-SH caspase-3 activation, qHTS; series mostly up to 91.7 µM;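 note: 0% = DMSO basal and 100% = 10 µM staurosporine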
Procedure, shortened: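 Luminescent Caspase-Glo 3/7 read-out after 16 hr compound exposure of SK-N-SH neuroblastoma cells at 37 °C. Signal increase normalized to DMSO (basal) and 10 uM staurosporine (100%); AC50 from Hill equation fits of qHTS concentration-response data.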

[7] = Cellular Toxicity (caspase-3) H-4-II-E (AID 663); details: H-4-II-E rat hepatoma; Potency: caspase-3 activation; series mostly up to 92.2 µM;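 note: cells exposed to compound for 16 hr before readout; 0% = DMSO basal and 100% = 100 µM tamoxifen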
Procedure, shortened: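 H-4-II-E rat hepatoma, 1500 cells/well, 5 hr settle at 37 °C; compound 16 hr, 37 °C, complete medium; Caspase-Glo 3/7, 20 min RT; luminescence. DMSO = 0%, 100 uM tamoxifen = 100%; Hill-equation AC50.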

[8] = MultiTox-Fluor Cytotoxicity Assay - LYMP1-002 - Dead Cells (AID 960); details: LYMP1-002 lymphoblastoid cells, dead-cell protease fluorescence; series mostly up to 46.1 µM;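 note: 0% = DMSO and 100% = tetraoctylammonium bromide; nearly all actives have a fitted effect of over 60% in size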
Procedure, shortened: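 Readout: fluorescence at 485/520 from cell-impermeant bis-AAF-R110 cleaved by proteases leaking from damaged cells. LYMP1-002 lymphoblastoid line, 16 hr compound treatment at 37 C, concentration-response in qHTS format; Hill-equation AC50 values.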

[9] = MultiTox-Fluor Cytotoxicity Assay - LYMP1-003 - Live Cells (AID 962); details: LYMP1-003 lymphoblastoid cells, MultiTox-Fluor live-cell protease fluorescence; series mostly up to 92.2 µM;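 note: cells exposed to compound for 16 hours at 37 °C; 0% = DMSO only and full loss = 92 µM tetraoctylammonium bromide; cytotoxic hits lower the live-cell protease signal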
Procedure, shortened: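 Readout: live-cell fluorescence (Ex/Em=405/510) from GF-AFC cleavage after 60 min MultiTox-Fluor reagent at room temperature. Lymphoblastoid LYMP1-003 cells, 16 hr compound treatment, 37 C. Concentration-response fitted to standard Hill equation for AC50.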

[10] = Cell Viability - LYMP2-005 (AID 967); details: LYMP2-005 lymphoblastoid cell viability; series mostly up to 92.2 µM;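 note: plate controls were DMSO only for no effect and 92 µM tetraoctylammonium bromide control for full effect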
Procedure, shortened: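 Luciferase-based ATP quantitation served as the viability measure in human lymphoblastoid LYMP2-005 cells exposed to test compounds for 24 h at 37 C in complete culture medium. Potency (AC50) was obtained by fitting concentration-response curves with the Hill equation.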

[11] = Cell Viability - LYMP2-021 (AID 974); details: LYMP2-021 lymphoblastoid cells viability; series mostly up to 92.2 µM;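 note: compound exposure lasts 24 hours at 37 °C; % is set by controls: 0 for no effect and ±100 for the full control effect; nearly all actives have a fitted effect of over 55% in size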
Procedure, shortened: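 ATP luminescence (CellTiter-Glo, 30 min RT) after 24 h compound exposure at 37 C; 2500 human lymphoblastoid cells/well, 5 h settle beforehand. Cytotoxicity = concentration-dependent ATP drop, AC50 by Hill fit.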

[12] = Cell Viability - LYMP2-006 (AID 978); details: LYMP2-006 lymphoblastoid cell viability, qHTS; series mostly up to 92.2 µM; note: % is set by controls: 0 for no effect and ±100 for the full control effect; nearly all actives have a fitted effect of over 60% in size
Procedure, shortened: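 In this cytotoxicity screen, the human lymphoblastoid line grew in complete medium with test compounds for 24 hr at 37 C. Cellular ATP served as the viability signal.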

[13] = Cell Viability - LYMP2-007 (AID 979); details: LYMP2-007 lymphoblastoid cell viability; series mostly up to 92.2 µM;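 note: cells exposed to compound for 24 h before reading; 0% = DMSO only and the negative end = 92 µM tetraoctylammonium bromide; nearly all actives have a fitted effect of over 60% in size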
Procedure, shortened: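 qHTS cytotoxicity: 2500 cells/well, 5 hr 37 C settle, compound 24 hr 37 C, CellTiter-Glo 30 min RT, luminescence. Decrease in ATP = toxicity. AC50 by standard Hill equation; tetraoctylammonium bromide positive control.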

[14] = target: Vitamin D3 receptor (Homo sapiens) (UniProt P11473); assay: qHTS assay for small molecule antagonists of vitamin D receptor signaling (AID 588541; calls by dose curve;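 note: receptor activated by calcitriol during compound treatment; % is set by controls: 0 for no effect and ±100 for the full control effect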); details: HEK293T VDR-UAS-bla, beta-lactamase ratio, antagonist mode; series mostly up to 76.7 µM
Sequence of Vitamin D3 receptor (Homo sapiens) (P11473 whole entry, looked up): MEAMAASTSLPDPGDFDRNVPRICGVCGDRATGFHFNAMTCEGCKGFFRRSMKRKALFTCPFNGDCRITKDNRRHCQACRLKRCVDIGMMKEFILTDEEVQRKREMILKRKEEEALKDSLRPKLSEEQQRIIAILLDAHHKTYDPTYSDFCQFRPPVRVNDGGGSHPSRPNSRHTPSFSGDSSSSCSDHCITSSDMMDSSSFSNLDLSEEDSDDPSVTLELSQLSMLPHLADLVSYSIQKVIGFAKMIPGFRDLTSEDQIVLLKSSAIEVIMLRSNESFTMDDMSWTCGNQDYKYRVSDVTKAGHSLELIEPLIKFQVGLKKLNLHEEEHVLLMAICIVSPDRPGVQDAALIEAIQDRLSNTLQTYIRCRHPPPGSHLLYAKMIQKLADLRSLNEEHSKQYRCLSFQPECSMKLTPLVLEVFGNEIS
Procedure, shortened: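 VDR-UAS-bla HEK293T cells in 2% charcoal-stripped FBS were stimulated with 1-alpha,25-dihydroxyvitamin D3 (3 nM final) plus compound for 16 h at 37 C. The beta-lactamase CCF4 readout was normalized to 50 nM agonist and DMSO, and Hill fits gave IC50.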

[15] = target: Retinoic acid receptor RXR-alpha (Homo sapiens) (UniProt P19793); assay: qHTS assay for small molecule agonists of retinoid X receptor alpha signaling (AID 588544; calls by dose curve;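 note: 0% = DMSO basal wells and 100% = reference agonist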); details: HEK293T RXRa-UAS-bla, beta-lactamase reporter, 18 h; series mostly up to 76.7 µM
Sequence of Retinoic acid receptor RXR-alpha (Homo sapiens) (P19793 whole entry, looked up): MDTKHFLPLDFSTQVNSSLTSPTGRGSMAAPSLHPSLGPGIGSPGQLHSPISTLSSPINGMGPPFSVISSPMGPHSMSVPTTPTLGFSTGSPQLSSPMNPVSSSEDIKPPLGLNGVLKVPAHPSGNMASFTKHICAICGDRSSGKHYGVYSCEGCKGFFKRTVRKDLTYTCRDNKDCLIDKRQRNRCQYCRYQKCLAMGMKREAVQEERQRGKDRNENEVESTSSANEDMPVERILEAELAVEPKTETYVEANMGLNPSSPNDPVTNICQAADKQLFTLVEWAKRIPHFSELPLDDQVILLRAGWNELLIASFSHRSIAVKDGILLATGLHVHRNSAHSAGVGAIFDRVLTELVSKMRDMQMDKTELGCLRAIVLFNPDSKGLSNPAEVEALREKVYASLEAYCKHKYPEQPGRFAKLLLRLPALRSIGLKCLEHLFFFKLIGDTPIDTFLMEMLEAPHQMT

[16] = target: Thyroid hormone receptor beta (Homo sapiens) (UniProt P10828); assay: qHTS assay for small molecule agonists of thyroid hormone receptor beta signaling (AID 588545; calls by dose curve;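 note: 0% = DMSO only and 100% = 10 nM T3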); details: TR-UAS-bla GripTite HEK 293, beta-lactamase ratio, agonist mode, 18 h; series mostly up to 76.7 µM
Sequence of Thyroid hormone receptor beta (Homo sapiens) (P10828 whole entry, looked up): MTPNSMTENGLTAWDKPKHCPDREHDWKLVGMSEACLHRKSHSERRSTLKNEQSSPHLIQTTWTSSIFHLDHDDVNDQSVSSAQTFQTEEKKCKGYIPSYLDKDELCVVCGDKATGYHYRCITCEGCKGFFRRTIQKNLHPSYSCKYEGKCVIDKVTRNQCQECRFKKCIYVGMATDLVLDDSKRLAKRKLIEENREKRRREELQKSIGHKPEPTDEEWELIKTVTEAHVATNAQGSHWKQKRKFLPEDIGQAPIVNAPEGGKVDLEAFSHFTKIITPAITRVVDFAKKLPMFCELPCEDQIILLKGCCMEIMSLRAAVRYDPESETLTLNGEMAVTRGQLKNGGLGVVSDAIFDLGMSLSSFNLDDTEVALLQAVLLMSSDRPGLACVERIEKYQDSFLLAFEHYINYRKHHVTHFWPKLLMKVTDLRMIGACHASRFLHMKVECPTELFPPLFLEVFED
Procedure, shortened: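 Compounds were tested as agonists in TR-UAS-bla-GripTite HEK 293 cells. After 18 hrs at 37 C, CCF4 substrate was added and fluorescence read after 2 hrs at room temperature.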

[17] = target: Thyroid hormone receptor beta (Homo sapiens) (UniProt P10828); assay: qHTS assay for small molecule antagonists of thyroid hormone receptor beta signaling (AID 588547; active = well fitted inhibition curve with a large enough effect in the signal ratio, with a control signal flat, not every such curve was filed as active; the % refers to the signal ratio;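 note: cells stimulated with 0.4 nM T3 agonist during compound exposure; % is set by controls: 0 for no effect and ±100 for the full control effect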); details: TR-UAS-bla HEK293, beta-lactamase ratio, antagonist mode, 18 h
Procedure, shortened: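 TR-UAS-bla GripTite HEK293 cells in 2% charcoal/dextran FBS medium; compounds 0.59 nM to 92 uM with T3 at 0.4nM final, 18 h at 37 C. Beta-lactamase read by CCF4 fluorescence (460/530 nm); Hill fits gave IC50 and efficacy.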

[18] = target: Nuclear receptor subfamily 1 group I member 2 (Rattus norvegicus) (UniProt Q9R1A7); assay: qHTS assay for small molecule activators of the rat pregnane X receptor (rPXR) signaling pathway (AID 651751; call rule not given here; note: 0% is about no effect); details: rPXR reporter cells, luciferase (One-Glo), 24 h
Sequence of Nuclear receptor subfamily 1 group I member 2 (Rattus norvegicus) (Q9R1A7 whole entry, looked up): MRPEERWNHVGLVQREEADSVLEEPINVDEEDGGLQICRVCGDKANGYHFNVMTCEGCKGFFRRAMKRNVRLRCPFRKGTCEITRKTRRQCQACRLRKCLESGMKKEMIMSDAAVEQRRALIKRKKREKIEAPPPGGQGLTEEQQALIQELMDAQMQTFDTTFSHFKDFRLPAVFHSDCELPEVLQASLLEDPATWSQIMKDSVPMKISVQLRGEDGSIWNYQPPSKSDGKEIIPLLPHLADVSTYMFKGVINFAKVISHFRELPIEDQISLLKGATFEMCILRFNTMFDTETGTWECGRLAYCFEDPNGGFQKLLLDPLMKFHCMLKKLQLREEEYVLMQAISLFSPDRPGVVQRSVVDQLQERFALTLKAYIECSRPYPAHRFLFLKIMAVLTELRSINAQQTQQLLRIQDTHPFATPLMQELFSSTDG

[19] = qHTS assay for small molecule activators of the human pregnane X receptor (PXR) signaling pathway (AID 720659; call rule not given here; note: 0% is about no effect); details: DPX-2 HepG2 CYP3A4-luciferase, 24 h; series mostly up to 92.3 µM
[20] = Cell Viability - LYMP2-023 (AID 975); details: LYMP2-023 lymphoblastoid cell viability; series mostly up to 92.2 µM;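 note: cellular ATP measured by luciferase luminescence as viability proxy; plate controls were DMSO only for no effect and 92 µM tetraoctylammonium bromide control for full effect; nearly all actives have a fitted effect of over 55% in size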
Procedure, shortened: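 CellTiter-Glo luminescence after 30 min at room temperature; decrease in intracellular ATP reflects toxicity. Cells: human lymphoblastoid line, 2500/well, 24 hr compound exposure at 37 C. AC50 fitted to standard Hill equation from concentration-response.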

O=NN1CCCCC1
inactive: Potency [1] > 92 µM | Potency [2] > 92 µM | Potency [3] | Potency [4] | outcome [5] | Potency [6] | Potency [7] | Potency [8] | outcome [9] | Potency [10] | Potency [11] | Potency [12] | Potency [13] | outcome [14] | outcome [15] | Potency [16] | activity change % (negative = inhibition) [17] 8.23% | max response [18] -1.74% | outcome [19]

C=CCCl
inactive: Potency [1] > 92 µM | Potency [2] > 92 µM | Potency [3] | Potency [4] | outcome [5] | Potency [7] | Potency [8] | outcome [9] | Potency [10] | Potency [11] | Potency [20] | Potency [13] | outcome [14] | outcome [15] | activity change % (negative = inhibition) [17] -1.64% | max response [18] 0.623% | outcome [19]

O=C(Cl)OCc1ccccc1
inactive: Potency [1] > 92 µM | Potency [2] > 92 µM | Potency [3] | Potency [4] | outcome [5] | Potency [6] | Potency [7] | Potency [8] | Potency [10] | Potency [11] | Potency [20] | Potency [12] | Potency [13] | outcome [14] | outcome [15] | max response [18] 4.69% | outcome [19]

CN(C)C(=O)Cl
inactive: Potency [1] > 92 µM | Potency [2] > 92 µM | Potency [3] | Potency [4] | outcome [5] | Potency [6] | Potency [7] | Potency [10] | Potency [20] | Potency [12] | Potency [13] | outcome [14] | outcome [15] | activity change % (negative = inhibition) [17] -23.4% | max response [18] -2.26% | outcome [19]

N#CCBr
inactive: Potency [1] > 92 µM | Potency [2] > 92 µM | Potency [3] | Potency [4] | outcome [5] | Potency [6] | Potency [7] | Potency [8] | outcome [9] | Potency [10] | Potency [11] | Potency [12] | Potency [13] | outcome [14] | outcome [15] | Potency [16] | activity change % (negative = inhibition) [17] 11.7% | max response [18] -1.93% | outcome [19]

O=C(O)C(Cl)(Cl)Br
inactive: Potency [1] > 92 µM | Potency [2] > 92 µM | Potency [3] | Potency [4] | outcome [5] | Potency [6] | Potency [7] | Potency [8] | outcome [9] | Potency [10] | Potency [11] | Potency [20] | Potency [12] | Potency [13] | outcome [14] | outcome [15] | Potency [16] | activity change % (negative = inhibition) [17] -3.52% | max response [18] 3.3% | outcome [19]

OCCCCO
inactive: Potency [1] > 92 µM | Potency [2] > 92 µM | Potency [3] | outcome [5] | Potency [6] | Potency [8] | outcome [9] | Potency [10] | Potency [11] | Potency [20] | Potency [12] | Potency [13] | outcome [14] | outcome [15] | Potency [16] | activity change % (negative = inhibition) [17] 10.4%

O=S(=O)(O)F
inactive: Potency [1] > 92 µM | Potency [2] > 92 µM | Potency [3] | Potency [4] | Potency [6] | Potency [7] | Potency [8] | outcome [9] | Potency [10] | Potency [11] | Potency [20] | Potency [12] | Potency [13] | outcome [14] | outcome [15] | Potency [16] | activity change % (negative = inhibition) [17] 10% | max response [18] 0.583% | outcome [19]

N#CC(O)c1ccccc1 (stereo not drawn)
inactive: Potency [1] > 92 µM | Potency [2] > 92 µM | Potency [3] | Potency [4] | outcome [5] | Potency [6] | Potency [7] | Potency [8] | outcome [9] | Potency [10] | Potency [11] | Potency [20] | Potency [13] | outcome [14] | outcome [15] | Potency [16] | activity change % (negative = inhibition) [17] 8.13% | max response [18] 0.679% | outcome [19]

Cc1ccc(N)c(C)c1
inactive: Potency [1] > 92 µM | Potency [2] > 92 µM | Potency [3] | Potency [4] | outcome [5] | Potency [6] | Potency [7] | Potency [8] | Potency [10] | Potency [11] | Potency [20] | Potency [12] | outcome [14] | outcome [15] | Potency [16] | activity change % (negative = inhibition) [17] 2.7% | max response [18] -0.287% | outcome [19]

Cc1cnc[nH]1
inactive: Potency [1] > 92 µM | Potency [2] > 92 µM | Potency [3] | Potency [4] | outcome [5] | Potency [6] | Potency [7] | Potency [8] | outcome [9] | Potency [10] | Potency [11] | Potency [20] | Potency [12] | Potency [13] | outcome [14] | Potency [16] | activity change % (negative = inhibition) [17] 8% | max response [18] -5.24% | outcome [19]

Oc1cc(Cl)ccc1Cl
inactive: Potency [1] > 92 µM | Potency [2] > 92 µM | Potency [3] | Potency [4] | outcome [5] | Potency [6] | Potency [7] | Potency [8] | outcome [9] | Potency [10] | Potency [11] | Potency [20] | Potency [12] | outcome [14] | outcome [15] | Potency [16] | activity change % (negative = inhibition) [17] -3.5% | max response [18] -2.5% and -2.48% | outcome [19]

c1ccc(NNc2ccccc2)cc1
inactive: Potency [1] > 92 µM | Potency [2] > 92 µM | Potency [3] | Potency [4] | outcome [5] | Potency [6] | Potency [7] | Potency [8] | outcome [9] | Potency [10] | Potency [11] | Potency [20] | Potency [12] | Potency [13] | outcome [14] | outcome [15] | Potency [16] | activity change % (negative = inhibition) [17] 8.59% | max response [18] 12.1% and 2.7% | outcome [19]
